For 38 compounds, outcome and activity change, negative = cytotoxicity results are on record in PubChem BioAssay (Tox21).

Records with an inconclusive call do not appear. A number with no mark means an inactive call. Active and inactive are the calls of the source. Unless noted, the call rests on the fitted dose curve. Where a SMILES comes first, the peptide text is derived from it. [ ]: non-standard residue; d: D form. pGlu = O=C1CC[C@@H](C(=O)O)N1
On the % scale 0 is the no-effect control and ±100 the full control effect.

One assay can be described thus: qHTS assay to identify small molecule agonists of the hypoxia (HIF-1) signaling pathway (AID 1224846; active means well fitted activation curve with a large enough effect in the signal ratio in the repeat runs, not every such curve was filed as active; the % refers to the signal ratio). The settings on record: HRE-bla ME-180 cells, beta-lactamase ratio, 17 h; series mostly up to 76.8 µM. A digest of the protocol: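 Compounds from the Tox21 10K library, dissolved in DMSO, are tested for induction of a hypoxia response element–controlled beta-lactamase reporter in ME-180 cells. Exposure lasts 17 hrs at 37C after a 5 hr settling period, followed by CCF4-AM FRET substrate.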
`CCCCCCC#CC(=O)OC`: the outcome was inactive.

Consider `O=C(O)CCSCCC(=O)O`, for which the result was inactive.

As to `O=Cc1cccc(Br)c1`, the outcome was inactive.

As for `CCCCCCCCCCCCCCCCCCO`, the outcome was inactive.

Turning to `CCN(C=O)CC`, the outcome was inactive.

As to `COc1ccc2cc1Oc1cc3c(cc1OC)CC[N+](C)(C)[C@H]3Cc1ccc(cc1)Oc1c(OC)c(OC)cc3c1[C@@H](C2)[N+](C)(C)CC3`, the result was inactive.

Turning to `Cc1ccc(C(=O)c2ccccc2)cc1`, the result was inactive.

Turning to `O=C(O)CC(C(=O)O)S(=O)(=O)O` (stereo not given), the outcome was inactive.

In the case of `CC1(C)OC[C@@H](COC(=O)CCc2ccc(OC[C@@H](O)CNCCNC(=O)N3CCOCC3)cc2)O1`, the outcome was inactive.

`CC(CC=O)CC(C)(C)C` (stereo not given): the result was inactive.

As for `NC(CCC(=O)O)C(=O)O` (stereo not given), the result was inactive.

Take `CCOC(=O)C(=O)CCCCCCl`: the outcome was inactive.

`Clc1cc(Cl)cc(Cl)c1`: the result was inactive.

Turning to `CCNC(=O)[C@@H]1CCCN1C(=O)[C@H](CCCN=C(N)N)NC(=O)[C@H](CC(C)C)NC(=O)CNC(=O)[C@H](Cc1ccc(O)cc1)NC(=O)[C@H](CO)NC(=O)[C@H](Cc1c[nH]c2ccccc12)NC(=O)[C@H](Cc1cnc[nH]1)NC(=O)[C@@H]1CCC(=O)N1` ([pGlu]HWSYGLRP-NHEt), the outcome was inactive.

With `CCCO[Si](OCCC)(OCCC)OCCC`, the outcome was inactive.

Take `CCCCCCCCCCCCSC`: the result was inactive.

With `CC(C)(C)c1ccc(-c2ccc(C(C)(C)C)cc2)cc1`, the result was inactive.

Take `CC(C#N)(CCC(=O)O)N=NC(C)(C#N)CCC(=O)O` (stereo not given): the result was inactive.

As for `CC(=O)Nc1ccc(OCC(O)CNC(C)C)cc1` (stereo not given), the outcome was inactive.

With `CCCCOCCOC(=O)CCCCCCCCC(=O)OCCOCCCC`, the result was inactive.

Take `CC(C)C(=O)OC(=O)C(C)C`: the outcome was inactive.

In the case of `CCCOC(=O)CC`, the result was inactive.

For the compound `COc1cc(C)nc(-n2nc(C)cc2OC)n1`, the result was inactive.

For `O=[N+]([O-])c1ccc(/C=N\O)o1`, the outcome was inactive.

Regarding `[O-][n+]1cccc(CO)c1`, the result was inactive.

Take `O=S(=O)(O)c1cccc2c(S(=O)(=O)O)cccc12`: the outcome was inactive.

With `CCCCCC(=O)OCCc1ccccc1`, the outcome was inactive.

For `COc1ccccc1OCC1CNC(=O)O1` (stereo not given), the result was inactive.

On to `CCCCCC(C)N` (stereo not given), for which the outcome was inactive.

Take `CCC(C(=O)NC(=O)NC(C)=O)c1ccccc1` (stereo not given): the result was inactive.

Regarding `CC[C@H]1OC(=O)[C@H](C)[C@@H](O[C@H]2C[C@@](C)(OC)[C@@H](O)[C@H](C)O2)[C@H](C)[C@@H](O[C@@H]2O[C@H](C)C[C@H](N(C)C)[C@H]2O)[C@](C)(OC)C[C@@H](C)C(=O)[C@H](C)[C@@H](O)[C@]1(C)O`, the outcome was inactive.

With `C=CCOCC(O)CO` (stereo not given), the outcome was inactive.

With `CC(=O)Oc1cccc(C)c1`, the result was inactive.

The nature of the next assay: qHTS assay to identify small molecule agonists of H2AX - cell viability counter screen (AID 1224847). Further: top concentration of the series differs between compounds; nearly all actives have a fitted effect of over 30% in size. The following applies: CHO-K1 viability, CellTiter-Glo luminescence, 3 h; series mostly up to 154 µM. In short, it runs like this:
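Wild-type CHO-K1 cells (10% FBS medium) were plated overnight at 37C, exposed to compounds at 15 concentrations for 3 hr at 37C (0.76% DMSO final), and viability was read as CellTiter-Glo luminescence after 30 min at room temperature.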
Background: In qHTS, concentration-response curves come from the screen itself.
Regarding `O=C(O)CCSCCC(=O)O`, the compound was classed as inactive.

For the compound `Cc1ccc(C(=O)c2ccc(CC(=O)O)n2C)cc1`, the compound was called inactive.

For `CCCCCCCCCCCCCCCCCCO`, the compound was called inactive.

For `CCN(C=O)CC`, the call was inactive.

Turning to `COc1ccc2cc1Oc1cc3c(cc1OC)CC[N+](C)(C)[C@H]3Cc1ccc(cc1)Oc1c(OC)c(OC)cc3c1[C@@H](C2)[N+](C)(C)CC3`, the outcome was inactive.

For the compound `CC(C)C[C@@H](N)C(=O)O`, the activity change, negative = cytotoxicity was -4.41% [at 31.6 µM].

On to `O=C(O)CC(C(=O)O)S(=O)(=O)O` (stereo not given), for which the result was inactive.

Consider `CC1(C)OC[C@@H](COC(=O)CCc2ccc(OC[C@@H](O)CNCCNC(=O)N3CCOCC3)cc2)O1`, for which the result was inactive.

Take `CC(CC=O)CC(C)(C)C` (stereo not given): the call was inactive.

Take `NC(CCC(=O)O)C(=O)O` (stereo not given): the call was inactive.

For `CCOC(=O)C(=O)CCCCCCl`, the compound was classed as inactive.

As for `CO/N=C(\C(=O)N[C@@H]1C(=O)N2C(C(=O)O)=C(CSc3nc(=O)c(O)nn3C)CS[C@H]12)c1csc(N)n1`, the result was inactive.

As for `CCNC(=O)[C@@H]1CCCN1C(=O)[C@H](CCCN=C(N)N)NC(=O)[C@H](CC(C)C)NC(=O)CNC(=O)[C@H](Cc1ccc(O)cc1)NC(=O)[C@H](CO)NC(=O)[C@H](Cc1c[nH]c2ccccc12)NC(=O)[C@H](Cc1cnc[nH]1)NC(=O)[C@@H]1CCC(=O)N1` ([pGlu]HWSYGLRP-NHEt), the call was inactive.

Turning to `CCCCCCCCCCCCSC`, the compound was classed as inactive.

Take `CC(C)(C)c1ccc(-c2ccc(C(C)(C)C)cc2)cc1`: the compound was called inactive.

Regarding `CC(C#N)(CCC(=O)O)N=NC(C)(C#N)CCC(=O)O` (stereo not given), the compound was classed as inactive.

`NCCCC[C@H](N[C@@H](CCc1ccccc1)C(=O)O)C(=O)N1CCC[C@H]1C(=O)O`: the call was inactive.

As for `CC(=O)Nc1ccc(OCC(O)CNC(C)C)cc1` (stereo not given), the compound was classed as inactive.

In the case of `CCCCOCCOC(=O)CCCCCCCCC(=O)OCCOCCCC`, the compound was called inactive.

For the compound `CCCOC(=O)CC`, the result was inactive.

Consider `O=[N+]([O-])c1ccc(/C=N\O)o1`, for which the compound was classed as inactive.

For `O=S(=O)(O)c1cccc2c(S(=O)(=O)O)cccc12`, the call was inactive.

As for `CCCCCC(=O)OCCc1ccccc1`, the compound was called inactive.

Take `COc1ccccc1OCC1CNC(=O)O1` (stereo not given): the result was inactive.

With `CCCCCC(C)N` (stereo not given), the result was inactive.

Turning to `COC(=O)C1=C(C)NC(C)=C(C(=O)OC(C)C)C1c1cccc2nonc12` (stereo not given), the compound was classed as inactive.

On to `CC[C@H]1OC(=O)[C@H](C)[C@@H](O[C@H]2C[C@@](C)(OC)[C@@H](O)[C@H](C)O2)[C@H](C)[C@@H](O[C@@H]2O[C@H](C)C[C@H](N(C)C)[C@H]2O)[C@](C)(OC)C[C@@H](C)C(=O)[C@H](C)[C@@H](O)[C@]1(C)O`, for which the compound was classed as inactive.
